Bioassay records: PubChem BioAssay, National Center for Advancing Translational Sciences (NCATS)
IP6K1 inh – Primary qHTS assay for small molecule inhibitors of Inositol hexaphosphate kinase 1 (IP6K1); Inositol hexakisphosphate kinase 1 (Homo sapiens), Q92551; IP6K1 kinase, ADP-Glo luminescence, 2 h; stronger effect = lower value; activity change, % (series mostly up to about 58 µM); 140,000 compounds, 0.81% hits; AID 1645851, 2021; in the data active means activity change below about -25%; further: on the % scale 0 is the no-effect control and ±100 the full control effect
Target sequence (Q92551 whole entry, looked up): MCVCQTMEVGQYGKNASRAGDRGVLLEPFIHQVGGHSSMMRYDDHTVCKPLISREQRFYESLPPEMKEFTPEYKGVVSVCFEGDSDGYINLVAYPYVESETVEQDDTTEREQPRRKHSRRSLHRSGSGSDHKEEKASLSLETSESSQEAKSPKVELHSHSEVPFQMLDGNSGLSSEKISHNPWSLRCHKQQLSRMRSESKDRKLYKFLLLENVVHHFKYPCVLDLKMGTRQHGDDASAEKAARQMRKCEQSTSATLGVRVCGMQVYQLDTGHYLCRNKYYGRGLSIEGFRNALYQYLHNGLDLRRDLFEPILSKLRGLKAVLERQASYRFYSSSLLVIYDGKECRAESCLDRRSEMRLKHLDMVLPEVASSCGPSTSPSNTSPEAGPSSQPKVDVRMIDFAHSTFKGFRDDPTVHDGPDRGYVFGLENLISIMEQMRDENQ
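ADP-Glo luminescence measures ADP made by human IP6K1 during a 2 h RT reaction with ATP/IP6 (mix at 1.3 mM/130 uM); top library doses 57.5 and 19.1 uM final.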
SNCA viab count – GF-AFC viability counterscreen for inhibitors of alpha-synuclein gene (SNCA) expression | HEK-293-SNCA-luc viability, GF-AFC fluorescence, 24 h | Potency, µM (highest dose often 57.1 µM), for the others: at the highest dose activity change, negative = cytotoxicity, usual class: cytotoxic | 150,000 compounds, 0.12% hits | AID 1671193, 2021;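 further: potency means the concentration at half of the fitted maximal effect; 0% = DMSO-treated cells and -100% = medium-only wells without cells; nearly all actives have a fitted effect of over 30% in size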
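HEK-293-SNCA-luc cells (1500/well) plated 24 h, then exposed 24 h to a dilution series; GF-AFC added 30 min at 37C, fluorescence 405/540 nm; normalised to medium-only and DMSO wells, Hill fit.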
SNCA expr inhib – Primary qHTS assay for inhibitors of alpha-synuclein gene (SNCA) expression; HEK-293 SNCA-luciferase knock-in, luminescence, 24 h; Potency, µM (top dose mostly 57.2 µM), without a hit: at the top dose activity change, negative = inhibition, hits mostly inhibitors; 140,000 compounds, 0.17% hits; AID 1671194, 2021;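 further: potency means the concentration at half of the fitted maximal effect; plate controls were DMSO cells for no effect and cell-free wells for full effect; nearly all actives have a fitted effect of over 45% in size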
KDM5B inhibitor – Primary screen for KDM5B Histone Demethylases FDH-coupled qHTS. Lysine-specific demethylase 5B (Homo sapiens), Q9UGL1. Potency, µM (highest dose often 57.7 µM), actives largely listed as inhibitors. 220,000 compounds, 2.6% hits. KDM5B demethylase, FDH-coupled NADH fluorescence (FDH is formaldehyde dehydrogenase); further: potency means the concentration at half of the fitted maximal effect; 0% is about no effect; nearly all actives have a fitted effect of over 70% in size
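Compound dilutions met 200 nM (final) KDM5BΔAP for 10 min at room temperature before substrate addition. The substrate mix held 12.5 µM H3K4me3 with cofactors 25 µM α-ketoglutarate and 50 µM Fe²⁺. NADH signal gain over 30 min defined activity.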
* marks the source's active call; other numbers are inactive results; i = inactive; ? = inconclusive; · = not tested or not shown; ! = not confirmed by another sample; [ ] = another dose, or the depositor's remark. Rows were chosen to be rich in hits. Some 3% of all compounds tested hit in one or more screens of this group. Unless noted, the call rests on the fitted dose curve; in most records, active means well fitted curve in the direction sought with a large enough effect; inconclusive means small, poorly fitted or top-dose-only effect, or another doubt; inactive means no such curve, though single readings can be large; an effect the other way counts as inactive or inconclusive.

SMILES	IP6K1 inh	SNCA viab count	SNCA expr inhib	KDM5B inhibitor
Cc1cc2c(-c3cccc(OC(C)C)c3)nc(-c3c(C)noc3C)cc2[nH]1	-19.3	?	-1.7%[87.6 µM]	15.8µM*
O=C(NCCN1CCCCC1)c1cccnc1N1CC2CC(C1)[C@H]1CCCC(=O)N1C2 (stereo partly drawn)	-1.5	-9.2%	?	28.2µM*
COc1ccc(F)cc1-c1ccc(CN2CCC(N[S+](=O)([O-])c3cccc(C(F)(F)F)c3)C2)cc1 (stereo not drawn)	11.9	·	·	·
COCCN1Cc2ccc(Nc3cccnc3)nc2C(C)(C(=O)Nc2cccc(OC)c2)C1 (stereo not drawn)	5.3	-8.4%	-15.5%	?
COc1ccccc1-c1nc(C(=O)NC2CC2)n2ccncc12	3.7	5.7%[87.6 µM]	14.4%[87.6 µM]	35.5µM*
CCc1ccc(CNC(=O)c2cc3n(n2)CC(c2ccc4c(c2)OCO4)OC3)cc1 (stereo not drawn)	-2.0	9.3%	-3.6%	25.1µM*
COc1ccc(-c2cnc3[nH]cc(CC(=O)NC4CCOCC4)c3c2)cc1	-8.2	4.6%[87.6 µM]	18.3%[87.6 µM]	?
CCN(CC)C(=O)c1ccc(-c2nnc3ccc(NC(=O)C4CC4)cn23)cc1	-6.7	6.9%	2.4%	22.4µM*
COc1ccc(NC(=O)c2cc(C(C)(C)C)nc3c2cnn3C)cc1	1.5	-9.1%[87.6 µM]	-3.0%[87.6 µM]	·
COc1cccc(CC(=O)N2CCC3(CC2)CN(c2ncccn2)CC3CO)c1 (stereo not drawn)	5.4	13.1%	-20.6%	?
O=c1c2nc(NCc3cccs3)ccc2ncn1Cc1ccccc1	11.8	-6.2%[87.6 µM]	19.1%[87.6 µM]	39.8µM*
CC1=C[C@@H](CNC(=O)CN(C)C)[C@H](C(C)C)C[C@H]1Cc1nc2ccc(C)cc2[nH]1	-1.1	?	-4.3%[87.6 µM]	i
COc1ccccc1CN1CCCn2nc(C)c(-c3ccccc3C(N)=O)c21	13.1	?	3.55µM*	31.6µM*
Cc1sc(NC(=O)c2cc3ccccc3o2)c(C#N)c1C	·	·	·	i
O=C(c1ccccc1)N1CCNc2cnc(Nc3cccc(F)c3)nc2C1	-6.3	-10.2%[87.6 µM]	-22.3%[87.6 µM]	?
COc1ccc(-c2[nH]nc3ncc(-c4ccc(F)cc4OC)nc23)c(C)c1	10.2	0.1%[87.6 µM]	-6.7%[87.6 µM]	7.94µM*
C#CCNC(=O)NC(CC)c1ccc(C)cc1 (stereo not drawn)	·	·	·	i
CN(C)C[C@@H]1CN(Cc2ccccn2)C[C@H]1NC(=O)c1ccc(Cl)cc1	19.4	2.0%	-4.0%	i
COc1ccc(C2CCCN2CC(=O)N2CCN(c3cccc(C(F)(F)F)c3)CC2)c(OC)c1 (stereo not drawn)	·	·	·	i
CC(C)c1nc2c(c(-c3ccc(Cl)cc3)n1)CCN(Cc1ccc(C#N)cc1)CC2	-5.6	-27.7%	-19.1%	?
COCCNC(=O)Cn1ccc2cc(Cl)ccc21	·	·	·	i
CCc1ccc([S+](=O)([O-])c2nnn3c2nc(NCc2ccncc2)c2ccccc23)cc1	21.7	-27.3%	17.0%	50.1µM*
CCCOCCNC(=O)c1c(C)noc1-c1cccs1	-9.0	5.5%	11.1%	25.1µM*
COc1cc(OC)cc(-c2nc(C3CC(=O)N(c4ccc(C)cc4)C3)no2)c1 (stereo not drawn)	0.0	5.8%	-19.7%	31.6µM*
Cc1ccccc1NC(=O)CCc1ccnc(N2CCCC2)c1	8.0	0.2%	21.8%	28.2µM*
SMILES	IP6K1 inh	SNCA viab count	SNCA expr inhib	KDM5B inhibitor
CCN(Cc1ccc2c(c1)OCCO2)C(=O)Cn1cnc2c(cnn2C)c1=O	·	·	·	i
CC1(CNCc2ccccc2)COc2ccc(C(=O)NCc3cccs3)cc2N1 (stereo not drawn)	3.6	-29.4%[87.6 µM]	0.3%[87.6 µM]	31.6µM*
COc1cc2ncn(CCC(=O)N3CCSCC3)c(=O)c2cc1OC	·	·	·	i
O=C(CCNC(=O)NCc1nc2c(cnn2-c2ccccc2)c(=O)[nH]1)NCc1ccccc1	·	·	·	i
Cc1cccc2c(C(=O)N(C)C(C)Cc3ccccn3)cc(-c3cnc(N)nc3)nc12 (stereo not drawn)	12.2	-2.9%	-27.4%	31.6µM*
CCc1ccccc1NC(=O)Cn1ccn2nc3c(c2c1=O)CCCC3	-3.9	2.8%	-36.1%	35.5µM*
COc1cc2c(cc1OC)C(C[C@H]1CN(S(=O)(=O)c3ccc(Cl)cc3)CC[C@H]1CC(=O)O)=NCC2	12.6	20.6%	-19.8%	28.2µM*
COc1ccccc1-c1ccnc(N[C@H]2CO[C@H]3[C@@H]2OC[C@@H]3NC(=O)N2CCOCC2)n1	-2.6	-0.2%	-13.6%	25.1µM*
COc1cccc(Nc2nc(-c3ccc([N+](=O)[O-])cc3)nc3ccccc23)c1	·	·	·	i
CONC(=O)CSCC(=O)Nc1cccc(C)c1	·	·	·	i
CN(Cc1ccccc1)C(=O)c1ccc2c(c1)NC(C)(COc1ccccc1)CO2 (stereo not drawn)	10.6	?	?	39.8µM*
O=C(c1ccc(Cl)cc1)N1CCC2(CC1)C(=O)NCN2CCc1ccc(Cl)cc1	-3.6	-14.6%	-22.8%	i
O=C(c1ccc(-c2ccc(N3CCSCC3)nc2)cc1)N1CCOCC1	-1.4	3.8%	81.0%	22.4µM*
C=CCOC(=O)c1c(C)[nH]c(C(=O)OCC)c1C	·	·	·	i
N#Cc1ccccc1-c1ccc(COC(=O)c2ccco2)cc1	·	·	·	i
CCCc1cc(=O)[nH]c(Nc2nc(C)c3ccc(C)cc3n2)n1	·	·	·	i
CCC(C)NC(=O)Cn1nc(C)c2sc(-c3ccccc3)nc2c1=O (stereo not drawn)	24.9	-5.0%	-28.9%	8.91µM*
Cc1ccc(-c2nn(-c3cccc(F)c3)cc2CN(C)CCO)o1	6.9	3.2%	21.7%	25.1µM*
COCCOc1nc(-c2ccc(Cl)c(Cl)c2)n(-c2ccc(NC(=O)CCl)cc2)n1	9.2	29.9µM*!	15.0%	·
COc1ccc(NC(=O)COc2ncnc3ccccc23)c([N+](=O)[O-])c1	·	·	·	i
O=c1ncn(CC2CC2)c2ccc(-c3ccc(F)cc3)nc12	9.2	3.6%[87.6 µM]	77.0%[87.6 µM]	35.5µM*
COc1cccc(NC(=O)c2cc3c(N(C)Cc4ccccc4)nc(C)cn3n2)c1	8.3	-9.9%	5.9%	28.2µM*
O=C(Nc1ccc(Cl)c(S(=O)(=O)N2CCCC2)c1)C1CC(=O)N(CCc2ccccc2)C1 (stereo not drawn)	·	·	·	i
CS[C@H]1SC[C@@H]2C(=O)N(C)[C@H](C(C)C)C(=O)OC[C@H](NC(=O)c3cnc4ccccc4n3)C(=O)N[C@H](C)C(=O)N(C)[C@@H]1C(=O)N(C)[C@H](C(C)C)C(=O)OC[C@H](NC(=O)c1cnc3ccccc3n1)C(=O)N[C@H](C)C(=O)N2C	·	0.0192µM*	0.0061µM*	·
CNC(=O)c1cc(-c2cnn(C)c2)cc2c1OCCN2Cc1cccnc1	-10.8	-2.3%[87.6 µM]	33.1%[87.6 µM]	39.8µM*
COC[C@@H]1CN(c2ncccn2)C[C@H]1C(=O)NCc1ccccn1	7.0	-14.8%	25.2%	14.1µM*
CCOC(=O)c1ccc(NC(=O)CSc2ncc(S(=O)(=O)c3ccc(C)c(Cl)c3)c(=O)[nH]2)cc1	-49.2*	-15.3%	-2.4%	i
O=C(CCc1ccccc1)NCC1CCCO1 (stereo not drawn)	·	·	·	i
